# PMP22 txn: PMP22 gene transcription modulation | S16 Pmp22-F2sN Schwann cells, FLuc/NLuc coincidence luminescence, 24 h | Potency, µM (titrated, usually from 57.5 µM), inactives show top-dose activity change, negative = inhibition, most hits filed as inhibitors | 43,000 compounds, 2% hits | AID 1508649; active = clear falling dose curves in both reporters; inconclusive = both reporters move, but less clearly or upward; inactive = either reporter flat; the % is the NLuc reporter signal; note: potency is the fitted concentration of half-maximal effect; % is set by controls: 0 for no effect and ±100 for the full control effect
#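 Reporter cells (S16 Pmp22-F2sN, 500–1,000 per well) exposed to compounds for 24 h, 37C, 5% CO2; lysis with FLuc read after 10 min, then Stop&Glo and NLuc read after 10 min.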
# p53null 32C tox: selectivity test: cytotoxicity in p53 null cells, permissive temperature | 55,000 compounds, 0.62% hits | AID 903 | Potency, µM (highest dose often 46.1 µM), for the others: at the top dose activity change, negative = cytotoxicity, most hits filed as cytotoxic | H1299-neo p53 null cells, ATP luminescence, 24 h, 32C;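 note: potency is the fitted concentration of half-maximal effect; 0% = DMSO only and -100% = full killing by 100 µM tamoxifen; nearly all actives have a fitted effect of over 55% in size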
#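 Cells lacking p53 (H1299-neo) are plated at 600 per well and allowed to settle overnight at 37C. Test compounds (up to 46 uM) are added and held 24 hours at 32C, then ATP is quantified by luminescence.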
# pS6 MEF inh: mTORC1 pathway inhibition measured by phospho-rpS6 | Tsc2-/- p53-/- MEF, phospho-rpS6 immunofluorescence/PI, 24 h | Potency, µM (highest dose often 38.3 µM), inactives show at the top dose activity change, negative = inhibition, usual class: inhibitors | 44,000 compounds, 0.78% hits | AID 493208;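 note: potency is the fitted concentration of half-maximal effect; plate controls were DMSO for no effect and rapamycin for full effect; nearly all actives have a fitted effect of over 50% in size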
#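 Plate MEFs (Tsc2-/-, p53-/-, empty vector) in DMEM/10% FBS; after 24 h add compound, incubate 24 h at 37 degree Celsius; fix in PFA/TX-100, block, stain phospho-rpS6 and 10 uM PI; scan at 488 nm; report % positive cells.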
# p53null 39C kill: kills p53 null cells at the nonpermissive temperature; H1299 p53-null (neo) cells, 39C, ATPlite viability, 24 h; 55,000 compounds, 0.97% hits; Potency, µM (titrated, usually from 46.1 µM), for inactives: top-dose activity, negative = cell killing, usual class: cytotoxic;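 note: potency is the fitted concentration of half-maximal effect; 0% = DMSO only and -100% = full killing by 100 µM tamoxifen; nearly all actives have a fitted effect of over 50% in size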
#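 Luminescent ATP signal reported cell survival after H1299 lines (neo, p53 null; or p53 A138V) received up to 46 uM compound and 24 hr incubation at 39C.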
# S16 F2sN tox: toxic to S16 Pmp22-F2sN Schwann cells; AID 1508642; S16 Pmp22-F2sN Schwann cells (luciferase reporters placed in the Pmp22 gene) viability, CellTiter-Glo, 24 h; 43,000 compounds, 0.48% hits; Potency, µM (series often up to 57.5 µM), for inactives: at the top dose activity change, negative = cytotoxicity, most hits filed as cytotoxic; note: potency is the fitted concentration of half-maximal effect; % is set by controls: 0 for no effect and ±100 for the full control effect; nearly all actives have a fitted effect of over 65% in size
#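 Rat S16 Schwann reporter line, 24 h treatment with library compounds delivered at 23 nL per well. Cell viability by CellTiter-Glo luminescence.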
# NLuc saturating: NanoLuc enzyme inhibition artifact for PMP22 screen | shares compounds with PMP22 txn | Secreted NLuc enzyme (filtered S16 cell medium), Nano-Glo luminescence | Potency, µM (titrated, usually from 57.5 µM), without a hit: top-dose activity change, negative = inhibition, hits mostly inhibitors | 690 compounds, 4% hits | AID 1508638; note: potency is the fitted concentration of half-maximal effect; % is set by controls: 0 for no effect and ±100 for the full control effect
# NLuc Km counter: counter-screen for PMP22 expression modulators: NanoLuc inhibition at Km; Potency, µM (titrated, usually from 57.5 µM), for the others: at the top dose activity change, negative = inhibition, most hits filed as inhibitors; AID 1508639; 690 compounds, 5% hits; shares compounds with PMP22 txn; secreted NLuc enzyme, coelenterazine luminescence, Km conditions; note: potency is the fitted concentration of half-maximal effect; % is set by controls: 0 for no effect and ±100 for the full control effect
# FLuc ctr PMP22: inhibits firefly luciferase, PMP22 counter-screen. shares compounds with PMP22 txn. purified P. pyralis FLuc, luminescence, 10 min. Potency, µM (top dose mostly 57.5 µM), inactives show top-dose activity, negative = inhibition, hits mostly inhibitors. 690 tested, under 10 active; note: % of control where 0% means no effect
# Target sequence (P08659 whole entry, looked up): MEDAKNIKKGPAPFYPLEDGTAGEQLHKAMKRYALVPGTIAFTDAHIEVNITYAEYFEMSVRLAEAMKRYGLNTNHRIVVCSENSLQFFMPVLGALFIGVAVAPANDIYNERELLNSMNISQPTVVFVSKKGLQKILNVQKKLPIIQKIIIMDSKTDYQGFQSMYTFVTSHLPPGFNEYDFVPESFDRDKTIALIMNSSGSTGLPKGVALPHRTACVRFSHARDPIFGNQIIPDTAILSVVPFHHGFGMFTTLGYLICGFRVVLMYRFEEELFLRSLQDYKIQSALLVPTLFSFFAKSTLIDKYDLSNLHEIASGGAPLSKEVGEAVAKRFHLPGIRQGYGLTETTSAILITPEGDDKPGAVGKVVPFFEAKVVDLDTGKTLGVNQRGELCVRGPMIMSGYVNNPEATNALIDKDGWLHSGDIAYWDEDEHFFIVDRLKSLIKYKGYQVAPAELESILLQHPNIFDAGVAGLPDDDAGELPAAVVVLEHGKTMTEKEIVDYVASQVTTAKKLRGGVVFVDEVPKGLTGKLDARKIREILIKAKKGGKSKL
# S16 F2sN tox cnf: S16 Schwann cell cytotoxicity, confirmatory | shares compounds with PMP22 txn | S16 Schwann cells viability, CellTiter-Glo ATP luminescence, 24 h | Potency, µM (series often up to 57.5 µM), inactives show top-dose activity change, negative = viability loss, hits mostly cytotoxic | 690 compounds, 7% hits | AID 1508641; note: potency is the fitted concentration of half-maximal effect; % is set by controls: 0 for no effect and ±100 for the full control effect
# PMP22 txn cnf: confirmation of modulators of PMP22 gene transcription in S16 cells | shares compounds with PMP22 txn | S16 Schwann cells Pmp22-F2sN, dual luciferase, 24 h | Potency, µM (top dose mostly 57.5 µM), inactives show at the top dose activity change, negative = inhibition, most hits filed as inhibitors | 690 compounds, 22% hits | AID 1508646; active = clear falling dose curves in both reporters; inconclusive = both reporters move, but less clearly or upward; inactive = either reporter flat; the % is the FLuc reporter signal; note: potency is the fitted concentration of half-maximal effect
# PMP22 HiBiT cnf: confirmation of modulators of rat PMP22 protein expression; shares compounds with PMP22 txn; S16 Schwann cells Pmp22-HiBiT, luminescence, 48 h; Potency, µM (highest dose often 27.9 µM), for inactives: at the top dose activity change, negative = inhibition, hits mostly inhibitors; 95 tested, under 10 active; AID 1508647
# Target sequence (P25094 whole entry, looked up): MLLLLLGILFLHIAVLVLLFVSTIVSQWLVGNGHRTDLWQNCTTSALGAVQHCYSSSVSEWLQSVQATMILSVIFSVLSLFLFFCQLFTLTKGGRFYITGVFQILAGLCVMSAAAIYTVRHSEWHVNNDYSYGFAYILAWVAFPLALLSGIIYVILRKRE
# Active calls of the source: *; ? = inconclusive; / = no result given. Rows were chosen to be rich in hits. Some 3.2% of all compounds tested hit in one or more screens of this group. Unless noted, calls come from the whole dose curve; as a rule, active = well fitted curve in the direction sought with a large enough effect; inconclusive = small, poorly fitted or top-dose-only effect, or another doubt; inactive = no such curve, though single readings can be large; an effect the other way counts as inactive or inconclusive.
SMILES,PMP22 txn,p53null 32C tox,pS6 MEF inh,p53null 39C kill,S16 F2sN tox,NLuc saturating,NLuc Km counter,FLuc ctr PMP22,S16 F2sN tox cnf,PMP22 txn cnf,others
O=C(Cn1ncc2c3ccccc3n(Cc3ccc(Cl)cc3)c2c1=O)NCc1cccs1,?,-9%,4%,-6%,5%,/,/,/,/,/,
COc1ccc(Cl)cc1NC(=O)CSC1=Nc2ccccc2C2=NC(CCC(=O)NCc3ccc(F)cc3)C(=O)N12 (configuration not stated),?,14%,2%,-6%,-23%,/,/,/,/,/,
COc1ccc(S(=O)(=O)Nc2cccc(-c3ccc(N4CCCC4)nn3)c2)cc1OC,/,11%,0%,-10%,/,/,/,/,/,/,
COc1ccc(N2C(=O)CSC23C(=O)N(Cc2cccc(C(F)(F)F)c2)c2ccccc23)cc1 (configuration not stated),?,17%,-5%,59%,-20%,/,/,/,/,/,
Cc1ccccc1S(=O)(=O)Cc1ccc(C(=O)NCc2ccccc2Cl)o1,?,5%,-16%,-9%,-3%,-9%,-4%,?,4%,-2%,
Cc1cccc(NC(=O)CN2C(=O)COc3ccc(S(=O)(=O)N4CCC(C)CC4)cc32)c1C,0%,-4%,0%,-22%,1%,/,/,/,/,/,
COc1ccc(-c2noc(CSc3nnc(-c4ccncc4)n3-c3ccc(C)cc3)n2)cc1,8.9µM*,0%,-4%,15%,-23%,?,?,-12%,-24%,3.7µM*,PMP22 HiBiT cnf=?
COc1cccc(NC(=O)CCCn2c(=O)c3cccn3c3cccnc32)c1,?,-6%,3%,-13%,0%,?,?,0%,4%,?,
O=C(NCc1ccccc1Cl)c1ccc(Nc2nc3ccccc3n3nnnc23)cc1,18µM*,-18%,-7%,4%,-18%,-5%,-2%,2%,-22%,?,
Cc1ccc(S(=O)(=O)NCCCCC(NC(=O)OC(C)(C)C)C(=O)O)cc1 (configuration not stated) (tested in a mixture with another compound),/,-14%,/,-4%,/,/,/,/,/,/,
Fc1ccc(-c2cn3cc(Cc4ccccc4)sc3n2)cc1,-9%,?,-8%,?,0%,/,/,/,/,/,
CCCCCn1c(=N)n(CC(O)COc2cccc(C)c2)c2ccccc21 (configuration not stated),18µM*,?,3.7µM*,?,?,-11%,4%,-3%,22µM*,16µM*,
O=S(=O)(Nc1cccc(-c2ccc(N3CCCCCC3)nn2)c1)c1ccc(F)cc1,/,-27%,0%,-13%,/,/,/,/,/,/,
Cc1ccc(C)c(N2CCN(C(=O)C3CCCN(S(=O)(=O)c4ccc5c(c4)oc(=O)n5C)C3)CC2)c1 (configuration not stated),15µM*,?,5%,14%,-15%,-10%,5%,3%,-15%,?,
COc1ccccc1N1CCN(CCCNC(=O)c2nnc(Cc3c(F)cccc3Cl)o2)CC1,13µM*,5%,-8%,1%,-3%,-1%,1%,10%,-9%,-23%,
Cc1ccc(CNC(=O)c2cnc3c(-c4ccc(F)cc4)c(C)nn3c2C)o1,-10%,6%,-4%,-4%,2%,/,/,/,/,/,
COCCCn1c(=N)c(C(=O)NC2CCCC2)cc2c(=O)n3cccc(C)c3nc21,?,3%,-1%,7%,8%,-6%,1%,3%,20%,?,
Cc1cc(F)ccc1NC(=O)C1CCCN(c2nnc(-n3c(C)ccc3C)s2)C1 (configuration not stated),?,-5%,-7%,-21%,1%,/,/,/,/,/,
COc1ccc(-c2noc(CSc3nnc(C)n3-c3ccc(C)cc3)n2)cc1OC,12µM*,-12%,4%,-6%,-18%,22µM*,14µM*,-16%,?,-44%,
COc1ccc(NC(=O)N2CCc3c(sc4c3CCCC4)C2c2ccc(F)cc2)cc1 (configuration not stated),15µM*,7%,20%,13%,?,-12%,-13%,2%,?,-30%,
COc1cccc(NC(=O)CSc2nc3c([nH]c4ccccc43)c(=O)n2-c2cc(C)cc(C)c2)c1,52%,8%,-6%,13%,-2%,/,/,/,/,/,
COc1cc(C2C(C(=O)OC(C)C)=C(C)N=C3SCCC(=O)N32)ccc1OCc1ccccc1 (configuration not stated),20µM*,3%,2%,7%,-15%,-5%,7%,-8%,?,-25%,
CC(Oc1ccccc1)C(=O)Nc1ccccc1C(=O)OCc1cc(=O)n2nc(C3CC3)sc2n1 (configuration not stated),6.5µM*,-6%,21%,3%,8%,-10%,-3%,-14%,5%,-11%,
N#CC1=C2SCN(C3CCCCC3)CN2C(=O)CC1c1ccc(Cl)cc1 (configuration not stated),?,-1%,7%,-13%,0%,/,/,/,/,/,
O=C(NCCCN1CCN(c2cccc(Cl)c2)CC1)c1ccc2nc(Cc3ccccc3)oc2c1,?,60%,-1%,?,?,/,/,/,/,/,
COc1ccc2c(Sc3ccccc3)c(C(=O)NCC(C)c3ccccc3)[nH]c2c1 (configuration not stated),-12%,-10%,0%,-10%,-8%,/,/,/,/,/,
Cc1cccc(Cn2nnc(C(=O)Nc3cc(C)ccc3C)c2N)c1,?,-12%,-2%,-9%,-8%,/,/,/,/,/,
CCN(c1ccccc1)S(=O)(=O)c1ccc2[nH]cc(C(=O)NCc3ccc(C)cc3)c(=O)c2c1,13µM*,0%,-5%,28%,0%,-8%,-2%,5%,-9%,-11%,
